Results taken from article PMC12214610.

Key:
14-3-3 protein eta = 14-3-3 protein eta (UniProt Q04917)
Actin, cytoplasmic 2 = Actin, cytoplasmic 2 (UniProt P63261)
[1] = molecular target: Rab11 family-interacting protein 1 (UniProt Q6WKZ4)
Annexin A4 = Annexin A4 (UniProt P09525)
[2] = molecular target: Aspartate--tRNA ligase, cytoplasmic (UniProt P14868)
[3] = molecular target: Autonomous glycyl radical cofactor (UniProt P68066)
Calreticulin = Calreticulin (UniProt P27797)
[4] = molecular target: Casein kinase II subunit alpha (UniProt P68400)
Chaperone protein DnaK = Chaperone protein DnaK (UniProt P0A6Y8)
[5] = molecular target: Charged multivesicular body protein 2b (UniProt Q9UQN3)
[6] = molecular target: DNA-binding protein HU-beta (UniProt P0ACF4)
[7] = molecular target: Dihydrolipoyl dehydrogenase (UniProt P0A9P0)
Dihydrolipoyl dehydrogenase, sequence (P0A9P0 whole entry): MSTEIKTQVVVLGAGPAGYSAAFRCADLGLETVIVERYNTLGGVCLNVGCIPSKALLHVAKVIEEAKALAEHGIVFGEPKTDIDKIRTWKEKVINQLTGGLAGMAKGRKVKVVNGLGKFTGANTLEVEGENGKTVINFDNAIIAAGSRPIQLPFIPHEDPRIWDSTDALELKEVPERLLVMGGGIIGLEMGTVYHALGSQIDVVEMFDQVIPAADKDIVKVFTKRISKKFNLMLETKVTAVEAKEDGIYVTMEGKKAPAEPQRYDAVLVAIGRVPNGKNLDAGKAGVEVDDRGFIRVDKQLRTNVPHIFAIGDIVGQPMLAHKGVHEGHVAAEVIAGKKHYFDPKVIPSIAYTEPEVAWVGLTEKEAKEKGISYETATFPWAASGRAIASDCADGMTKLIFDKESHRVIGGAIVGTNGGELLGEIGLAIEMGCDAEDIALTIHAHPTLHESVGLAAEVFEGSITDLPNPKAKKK

[8] = molecular target: Pyruvate dehydrogenase E1 component (UniProt P0AFG8)
Pyruvate dehydrogenase E1 component, sequence (P0AFG8 whole entry): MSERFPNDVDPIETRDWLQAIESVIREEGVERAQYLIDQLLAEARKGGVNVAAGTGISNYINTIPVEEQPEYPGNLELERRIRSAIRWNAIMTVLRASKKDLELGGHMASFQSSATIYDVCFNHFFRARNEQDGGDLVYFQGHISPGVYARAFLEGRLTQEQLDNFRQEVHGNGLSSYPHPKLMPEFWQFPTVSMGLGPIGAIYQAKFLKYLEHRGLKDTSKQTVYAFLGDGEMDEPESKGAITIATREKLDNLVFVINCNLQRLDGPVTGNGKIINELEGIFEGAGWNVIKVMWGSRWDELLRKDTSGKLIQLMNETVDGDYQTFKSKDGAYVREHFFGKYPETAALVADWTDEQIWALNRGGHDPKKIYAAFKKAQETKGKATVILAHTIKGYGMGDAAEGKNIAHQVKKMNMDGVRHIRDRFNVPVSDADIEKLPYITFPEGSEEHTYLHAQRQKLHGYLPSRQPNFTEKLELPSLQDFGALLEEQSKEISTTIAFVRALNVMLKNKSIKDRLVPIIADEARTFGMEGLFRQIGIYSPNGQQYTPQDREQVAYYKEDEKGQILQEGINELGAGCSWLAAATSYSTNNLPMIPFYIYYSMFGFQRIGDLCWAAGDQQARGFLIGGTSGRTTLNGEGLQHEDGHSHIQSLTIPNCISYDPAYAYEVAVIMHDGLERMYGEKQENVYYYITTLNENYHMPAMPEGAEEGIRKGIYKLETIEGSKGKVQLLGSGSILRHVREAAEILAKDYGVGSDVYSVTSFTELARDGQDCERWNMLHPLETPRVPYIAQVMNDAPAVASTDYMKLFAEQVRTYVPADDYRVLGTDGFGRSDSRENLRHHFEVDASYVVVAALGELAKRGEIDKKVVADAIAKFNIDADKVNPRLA

[9] = molecular target: Dihydrolipoyllysine-residue succinyltransferase component of 2-oxoglutarate dehydrogenase complex (UniProt P0AFG6)
Dihydrolipoyllysine-residue succinyltransferase component of 2-oxoglutarate dehydrogenase complex, sequence (P0AFG6 whole entry, one chain of several): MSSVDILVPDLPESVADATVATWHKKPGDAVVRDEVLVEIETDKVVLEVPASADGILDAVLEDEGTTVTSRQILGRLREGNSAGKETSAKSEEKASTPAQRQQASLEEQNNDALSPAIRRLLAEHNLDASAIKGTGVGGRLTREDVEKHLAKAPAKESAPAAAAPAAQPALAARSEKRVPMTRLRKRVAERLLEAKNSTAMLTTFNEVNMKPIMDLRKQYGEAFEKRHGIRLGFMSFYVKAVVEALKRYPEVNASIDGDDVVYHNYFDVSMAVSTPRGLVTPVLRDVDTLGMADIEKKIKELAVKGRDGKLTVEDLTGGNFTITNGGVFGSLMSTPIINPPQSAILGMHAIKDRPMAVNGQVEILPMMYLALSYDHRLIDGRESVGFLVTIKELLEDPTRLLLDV

[10] = molecular target: Endoplasmic reticulum chaperone BiP (UniProt P11021)
Endoplasmic reticulum chaperone BiP, sequence (P11021 whole entry): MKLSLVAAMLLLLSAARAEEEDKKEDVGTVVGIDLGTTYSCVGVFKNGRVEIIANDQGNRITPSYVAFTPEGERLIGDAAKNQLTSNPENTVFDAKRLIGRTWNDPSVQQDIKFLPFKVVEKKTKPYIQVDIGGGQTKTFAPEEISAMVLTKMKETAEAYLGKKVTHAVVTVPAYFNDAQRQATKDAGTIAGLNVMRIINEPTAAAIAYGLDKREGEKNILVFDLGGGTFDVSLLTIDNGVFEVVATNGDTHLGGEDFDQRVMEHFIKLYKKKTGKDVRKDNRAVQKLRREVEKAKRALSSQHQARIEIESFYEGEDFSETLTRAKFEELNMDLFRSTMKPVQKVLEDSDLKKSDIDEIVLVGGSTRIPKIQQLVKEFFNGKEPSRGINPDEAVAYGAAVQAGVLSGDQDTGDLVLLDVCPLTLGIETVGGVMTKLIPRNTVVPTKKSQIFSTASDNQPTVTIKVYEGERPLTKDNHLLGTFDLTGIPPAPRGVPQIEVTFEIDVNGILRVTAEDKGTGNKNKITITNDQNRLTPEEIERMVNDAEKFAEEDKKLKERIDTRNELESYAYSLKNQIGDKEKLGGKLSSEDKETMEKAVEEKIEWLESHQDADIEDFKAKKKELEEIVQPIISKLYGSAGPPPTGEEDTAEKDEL

[11] = molecular target: Peptidyl-prolyl cis-trans isomerase B (UniProt P23284)
Peptidyl-prolyl cis-trans isomerase B, sequence (P23284 whole entry): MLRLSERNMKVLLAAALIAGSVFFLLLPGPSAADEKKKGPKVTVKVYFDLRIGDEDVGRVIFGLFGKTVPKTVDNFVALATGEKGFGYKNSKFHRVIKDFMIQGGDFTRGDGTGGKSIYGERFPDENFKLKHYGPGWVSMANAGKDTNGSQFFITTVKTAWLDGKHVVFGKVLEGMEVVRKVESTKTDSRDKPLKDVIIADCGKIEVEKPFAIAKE

[12] = molecular target: Fatty acid oxidation complex subunit alpha (UniProt P21177)

Calreticulin, sequence (P27797 whole entry): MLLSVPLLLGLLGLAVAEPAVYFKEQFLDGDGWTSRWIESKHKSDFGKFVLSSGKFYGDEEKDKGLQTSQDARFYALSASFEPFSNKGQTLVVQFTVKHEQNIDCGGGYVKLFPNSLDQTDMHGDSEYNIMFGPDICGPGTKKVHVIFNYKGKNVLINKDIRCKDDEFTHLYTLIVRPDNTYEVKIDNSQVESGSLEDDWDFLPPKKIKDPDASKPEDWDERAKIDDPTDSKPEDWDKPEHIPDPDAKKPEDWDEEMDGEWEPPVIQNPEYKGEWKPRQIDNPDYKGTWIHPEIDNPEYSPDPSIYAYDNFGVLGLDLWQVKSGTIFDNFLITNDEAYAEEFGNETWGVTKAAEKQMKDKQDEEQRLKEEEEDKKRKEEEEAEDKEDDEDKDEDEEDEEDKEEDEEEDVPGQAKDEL
Protein disulfide-isomerase, P07237, sequence (P07237 whole entry): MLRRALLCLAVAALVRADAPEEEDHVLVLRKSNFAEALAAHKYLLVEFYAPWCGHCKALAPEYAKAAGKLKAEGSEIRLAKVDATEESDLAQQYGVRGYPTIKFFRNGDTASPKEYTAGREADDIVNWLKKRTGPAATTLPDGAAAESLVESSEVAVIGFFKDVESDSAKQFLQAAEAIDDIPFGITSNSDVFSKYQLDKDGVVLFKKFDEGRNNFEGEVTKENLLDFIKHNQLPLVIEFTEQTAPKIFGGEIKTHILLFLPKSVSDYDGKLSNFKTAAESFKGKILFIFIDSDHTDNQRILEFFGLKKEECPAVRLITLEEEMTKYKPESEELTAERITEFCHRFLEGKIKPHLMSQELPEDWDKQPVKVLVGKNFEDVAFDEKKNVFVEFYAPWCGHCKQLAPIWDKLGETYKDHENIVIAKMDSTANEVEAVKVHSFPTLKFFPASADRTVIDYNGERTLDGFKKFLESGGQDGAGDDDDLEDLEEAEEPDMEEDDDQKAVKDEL
Aspartate--tRNA ligase, cytoplasmic, sequence (P14868 whole entry): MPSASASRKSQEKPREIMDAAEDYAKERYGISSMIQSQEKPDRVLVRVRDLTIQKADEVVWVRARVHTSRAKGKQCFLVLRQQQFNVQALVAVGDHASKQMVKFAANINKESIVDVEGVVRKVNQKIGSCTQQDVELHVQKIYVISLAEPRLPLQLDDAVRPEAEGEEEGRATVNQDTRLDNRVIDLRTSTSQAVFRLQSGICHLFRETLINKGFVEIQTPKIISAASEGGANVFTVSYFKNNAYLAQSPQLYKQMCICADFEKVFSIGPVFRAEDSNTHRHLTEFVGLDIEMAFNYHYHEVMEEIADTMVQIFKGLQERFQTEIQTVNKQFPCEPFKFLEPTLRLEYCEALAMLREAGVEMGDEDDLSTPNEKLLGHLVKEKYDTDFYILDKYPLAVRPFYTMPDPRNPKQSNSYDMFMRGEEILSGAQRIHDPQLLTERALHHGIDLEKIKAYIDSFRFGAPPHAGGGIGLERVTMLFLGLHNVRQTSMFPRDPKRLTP
Peptidyl-prolyl cis-trans isomerase B, P23284, sequence (P23284 whole entry): as the sequence (P23284 whole entry) above
Casein kinase II subunit beta, P67870, sequence (P67870 whole entry): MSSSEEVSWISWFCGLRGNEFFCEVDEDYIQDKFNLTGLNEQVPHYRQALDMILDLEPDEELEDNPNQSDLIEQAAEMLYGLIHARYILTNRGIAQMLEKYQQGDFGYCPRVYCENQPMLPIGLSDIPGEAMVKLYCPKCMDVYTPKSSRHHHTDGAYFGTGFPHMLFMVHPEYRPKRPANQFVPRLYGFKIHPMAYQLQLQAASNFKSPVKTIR
14-3-3 protein eta, sequence (Q04917 whole entry): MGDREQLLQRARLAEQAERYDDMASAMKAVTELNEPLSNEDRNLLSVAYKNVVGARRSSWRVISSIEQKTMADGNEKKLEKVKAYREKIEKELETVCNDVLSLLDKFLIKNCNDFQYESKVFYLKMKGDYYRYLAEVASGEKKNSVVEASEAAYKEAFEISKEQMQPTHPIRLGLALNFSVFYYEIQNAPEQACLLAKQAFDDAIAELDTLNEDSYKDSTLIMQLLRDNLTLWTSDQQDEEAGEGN
Annexin A4, sequence (P09525 whole entry): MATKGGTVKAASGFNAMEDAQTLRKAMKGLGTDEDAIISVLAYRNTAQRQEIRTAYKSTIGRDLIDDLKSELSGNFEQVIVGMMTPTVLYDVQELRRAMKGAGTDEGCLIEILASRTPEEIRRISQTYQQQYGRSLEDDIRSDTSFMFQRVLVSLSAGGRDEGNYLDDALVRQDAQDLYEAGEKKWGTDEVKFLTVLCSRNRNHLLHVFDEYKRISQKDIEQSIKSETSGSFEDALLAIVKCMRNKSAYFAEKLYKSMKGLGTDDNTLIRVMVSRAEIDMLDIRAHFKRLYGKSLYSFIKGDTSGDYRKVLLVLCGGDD

In the case of 14-3-3 protein epsilon, P62258, the “listed as a hit” value (14-3-3 protein eta) was “yes”.
With Heat shock protein HSP 90-beta, P08238 the “listed as a hit” value (Actin, cytoplasmic 2) was “yes”.
With Ras-related protein Rab-11B, Q15907 the “listed as a hit” value [1] was “yes”.
With Annexin A6, P08133 the “listed as a hit” value (Annexin A4) was “yes”.
With “Eukaryotic translation elongation factor 1 epsilon-1, O43324” the “listed as a hit” value [2] was “yes”.
Formate acetyltransferase 1, P09373 was tested, and the “listed as a hit” value [3] was “yes”.
With Protein disulfide-isomerase A4, P13667 the “listed as a hit” value (Calreticulin) was “yes”.
In the case of “Peptidyl-prolyl cis-trans isomerase B, P23284”, the “listed as a hit” value (Calreticulin) was “yes”.
For Casein kinase II subunit beta, P67870, the “listed as a hit” value [4] was “yes”.
Protein GrpE, P09372 was tested, and the “listed as a hit” value (Chaperone protein DnaK) was “yes”.
For “Charged multivesicular body protein 1b, Q7LBR1”, the “listed as a hit” value [5] was “yes”.
With DNA-binding protein HU-alpha, P0ACF0 the “listed as a hit” value [6] was “yes”.
In the case of “Dihydrolipoyllysine-residue acetyltransferase component of pyruvate dehydrogenase complex, P06959”, the “listed as a hit” value [7] was “yes” and the “listed as a hit” value [8] was “yes”.
With “2-oxoglutarate dehydrogenase E1 component, P0AFG3” the “listed as a hit” value [9] was “yes”.
With Dihydrolipoyl dehydrogenase, P0A9P0 the “listed as a hit” value [9] was “yes” and the “listed as a hit” value [8] was “yes”.
For Protein disulfide-isomerase, P07237, the “listed as a hit” value [10] was “yes” and the “listed as a hit” value [11] was “yes”.
3-ketoacyl-CoA thiolase FadA, P21151 was tested, and the “listed as a hit” value [12] was “yes”.
